For 33 compounds, inhibition results are on record in ChEMBL document CHEMBL1961873, “Compounds: GSK PKIS; Assays: Nanosyn kinase panel” (2012).
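Note: reported figure is a mean percent inhibition of FGFR2.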

This test deals with Fibroblast growth factor receptor 2 (Homo sapiens) (UniProt P21802). The conditions noted are these: at 1 µM.
Chain of Fibroblast growth factor receptor 2 (Homo sapiens) (P21802 22-821 limits assumed): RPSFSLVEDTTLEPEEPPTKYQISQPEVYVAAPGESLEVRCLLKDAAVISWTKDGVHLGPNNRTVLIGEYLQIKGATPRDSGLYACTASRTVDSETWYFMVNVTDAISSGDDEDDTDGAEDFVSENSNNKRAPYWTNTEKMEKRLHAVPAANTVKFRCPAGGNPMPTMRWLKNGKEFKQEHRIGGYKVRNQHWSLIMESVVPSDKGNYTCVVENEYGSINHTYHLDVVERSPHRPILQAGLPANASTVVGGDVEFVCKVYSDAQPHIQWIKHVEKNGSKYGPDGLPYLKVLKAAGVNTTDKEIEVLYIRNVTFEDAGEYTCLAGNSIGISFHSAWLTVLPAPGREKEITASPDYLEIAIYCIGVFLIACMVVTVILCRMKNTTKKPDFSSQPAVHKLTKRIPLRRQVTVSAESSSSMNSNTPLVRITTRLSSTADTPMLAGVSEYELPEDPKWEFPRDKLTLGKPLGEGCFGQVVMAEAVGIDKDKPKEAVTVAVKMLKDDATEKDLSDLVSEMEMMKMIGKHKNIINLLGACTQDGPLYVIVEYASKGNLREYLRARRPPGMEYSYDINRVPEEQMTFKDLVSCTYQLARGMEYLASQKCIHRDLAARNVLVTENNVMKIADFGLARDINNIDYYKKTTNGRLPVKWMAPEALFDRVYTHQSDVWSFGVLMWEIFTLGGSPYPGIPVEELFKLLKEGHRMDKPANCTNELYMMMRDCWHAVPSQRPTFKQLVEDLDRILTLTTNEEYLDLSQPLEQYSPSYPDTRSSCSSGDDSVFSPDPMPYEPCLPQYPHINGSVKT
`CS(=O)(=O)CCN(CC#N)Cc1ccc(-c2ccc3ncnc(Nc4ccc(OCc5cccc(F)c5)c(Cl)c4)c3c2)o1`: the inhibition is -2.13%. For the compound `CC(=O)Nc1cccc(C#Cc2cncnc2Nc2ccc(OCc3cccc(F)c3)c(Cl)c2)n1`, the inhibition turned out to be 0.03%. The figure for `COc1ccccc1Nc1ncc(-c2ccccc2)o1` is 13.7%; for `NS(=O)(=O)c1cccc(-c2ccc3c(NC(=O)C4CC4)n[nH]c3c2)c1` it is -1.15%; for `Cc1nnc(-c2ccc(C)c(-c3ccc(C(=O)Nc4cccc(C#N)c4)cc3)c2)o1` it is 4.97%. To `COc1ccc(-c2nn3ncccc3c2-c2ccnc(Nc3ccc(Cl)c(C(F)(F)F)c3)n2)cc1` belongs 2.97%; to `O=C1NC(=O)C(c2ccc(Cl)cc2)=C1Nc1ccc(Cl)c(C(=O)O)c1`, 2.13%.

`COC(=O)Nc1nc2cc(Oc3cccc(NC(=O)Nc4cc(C(F)(F)F)ccc4F)c3)ccc2[nH]1`: the inhibition was 2.62%. The figure for `O=C1NC(=O)C(c2cccc(Cl)c2)=C1Nc1ccc(O)c(Cl)c1` is 32.5%; for `CCCN1CCC=C(c2ccc(Nc3nc(Nc4ccccc4C(N)=O)c4cc[nH]c4n3)c(C)c2)C1` it is 7.35%; for `Nc1nc(-c2ccc3c(c2)C(=Cc2cc(Br)c(O)c(Br)c2)C(=O)N3)cs1` it is 1.88%. With `O=C1NC(=O)C(c2ccccc2Cl)=C1Nc1cccc(O)c1`, the inhibition is -3.75%. On to `CCc1cccc(NC(=O)Nc2ccc(Oc3ccc4nc(NC(=O)OC)[nH]c4c3)cc2)c1`, for which the inhibition was found to be 8.89%. `CC1=C(C(=O)Nc2ccc3[nH]ncc3c2)C(c2ccc3ccccc3c2)CC(=O)N1` (stereo not drawn): the inhibition stood at 31.6%. On to `CS(=O)(=O)Nc1ccc(N/C=C2\C(=O)Nc3ccccc32)cc1`, for which the inhibition was found to be 27.1%. The figure for `COc1cc2c(cc1Nc1nc(N3CCc4ccccc43)c3cc[nH]c3n1)N(C(=O)CN(C)C)CC2` is 6.55%; for `CCN1CCC(CC(=O)Nc2n[nH]c3nc(-c4cccs4)c(Br)cc23)CC1` it is -0.25%. The figure for `NCc1ccc(-c2nc(-c3ccc(Cl)c(O)c3)c(-c3ccncc3)[nH]2)cc1` is 6.76%. To `COC(=O)Nc1nc2cc(Oc3ccc(NC(=O)Nc4cccc(C(=O)O)c4)cc3)ccc2[nH]1` belongs 5.77%.

Take `O=C(Nc1n[nH]c2nc(-c3ccco3)c(Br)cc12)C1CC1`: the inhibition was 7.9%.

As to `CCn1c(-c2nonc2N)nc2cnc(Oc3cccc(NC(=O)c4ccc(OCCN5CCOCC5)cc4)c3)cc21`, the inhibition came out at 3.45%.

As for `COc1cccc(-n2ncc3c(N/N=C/c4cccc(F)c4)ncnc32)c1`, the inhibition is -0.48%. On to `Nc1ncnc2occ(-c3ccc(NC(=O)Nc4cccc(C(F)(F)F)c4)cc3)c12`, for which the inhibition was 52.5%. With `CCn1c(-c2nonc2N)nc2cncc(C(=O)N3CC[C@H](N)C3)c21`, the inhibition was found to be 4.96%.

Turning to `COc1cc2ncn(-c3cc(O[C@@H](C)c4ccccc4Cl)c(C(N)=O)s3)c2cc1OC`, the inhibition was determined as 21.9%.

Regarding `CCCN1CCC(Oc2cc(Nc3nc(Nc4cccc(F)c4C(N)=O)c4cc[nH]c4n3)c(OC)cc2Cl)CC1`, the inhibition was 3.3%. To `[O-][S+]1CCN(Cc2ccc(-c3ccc4ncnc(Nc5ccc(OCc6ccccc6)c(F)c5)c4c3)o2)CC1` belongs 3.9%; to `Cc1ccc(C(=O)NC2CCCCC2)cc1-c1ccc(C(=O)NCC2CC2)cc1`, 6.2%. Turning to `CNC(=O)c1cncc(/C=C/c2c(Cl)cccc2Cl)c1`, the inhibition amounted to 7.15%. The figure for `CN(C)c1cc2c(Nc3ccc4nc(Cc5ccccc5)[nH]c4c3)ncnc2cn1` is 10.4%; for `CCn1c(-c2nonc2N)nc2ccncc21` it is 4.73%. The figure for `Fc1cccc(COc2ccc(Nc3ncnc4sc(-c5cccs5)cc34)cc2Cl)c1` is 3.32%; for `Cc1ccc(NC(=O)c2ccnc(N3CCCC3)c2)cc1-c1ccc(C(=O)NCC2CC2)cc1` it is 7.09%.

In general, inhibition refers to the drop in the measured response relative to a control, in per cent.
